Laboratory results taken from the supplement of paper PMC6555819.

Legend:
Experiment in all cases: PBM binding z-score (relative to random genomic background probes); higher = stronger binding; sequences stand for … in GC…GCGATTGACAGCGTAGAATGAAGG
[1] = test system: RARb homodimer (NR concentration 270 nM)
Outline: (§1)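 Probes were double-stranded and carried 34-nt variable regions with direct-repeat seeds, single-nucleotide variants, half-site ablations and random human genomic background sequences, printed on custom Agilent 4×180K protein-binding microarrays. Arrays were incubated 1 h with ligand-free nuclear receptor dimers in PBS pH 7.4, 2% milk, 0.02% Triton X-100, 1 mM DTT, 0.2 mg/mL BSA and 0.4 mg/ml salmon testes DNA. Antibodies against each partner (one per run) detected binding, and scanned fluorescence was regression-normalized. Binding z-scores use the random background probes as reference.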

[2] = test system: RARg:RXRa (NR concentration 270 nM, RXRa partner concentration 90 nM)
Outline: as §1

[3] = test system: RARg homodimer (NR concentration 270 nM)
Outline: as §1

[4] = test system: RXRa DBDmut IVT, anti-RXR (DBD mutation: RXRa K156A/R161A, NR concentration 90 nM)
Outline: as §1

[5] = test system: RXRa homodimer (NR concentration 180 nM)
Outline: as §1

[6] = test system: THRa:RXRa (NR concentration 90 nM, RXRa partner concentration 90 nM)
Outline: as §1

[7] = test system: THRa homodimer (NR concentration 90 nM)
Outline: as §1

[8] = test system: VDR homodimer (NR concentration 270 nM)
Outline: as §1

Sequence | PBM binding z-score [1] | PBM binding z-score [2] | PBM binding z-score [3] | PBM binding z-score [4] | PBM binding z-score [5] | PBM binding z-score [6] | PBM binding z-score [7] | PBM binding z-score [8]
AGTCAAAGTACATCTAGGTAACGTAAGATATGCT | -0.123 | 0.265 | 0.944 | 0.854 | 0.346 | 0.814 | -0.353 | 0.155
CAGCCTAGGTCAGGGACAGTATAGGAGGAACGTT | 2.6 | 3.02 | 3.8 | 0.364 | 1.77 | 2.37 | 0.952 | 0.0373
ACTAGCAGGCTAAGGGTCACTCAAGATTAGTCCG | 3.89 | 3.88 | 3.65 | 0.904 | 4.18 | 2.6 | -0.003 | 1.01
TCTAGCAGGCGAGAGGGTCACTCAAGAGGTACGG | 2.17 | 2.04 | 1.83 | -0.024 | 2.15 | 1.52 | -0.333 | 0.103
GCTGCTAGGTCAACTGATGCTCAGCTAAAGCTCG | 3.18 | 4.37 | 5.36 | 1.64 | 2.89 | 2.89 | 0.915 | -0.0358
CCGACTGGGGCAAGGTTACCATAACGCACAGCCA | 1.33 | 1.31 | 1.39 | -0.473 | 1.34 | 1.33 | 0.342 | -0.0373
GATACATGGTCAAGGCCAGAGTACGCGTATTGAT | 0.856 | 0.785 | 0.985 | -0.244 | 0.439 | 0.149 | -0.41 | 0.0812
CCTATTAGTTGACCATAAGGGCAACCGGAGCTCG | 2.03 | 1.22 | 1.19 | 0.709 | 0.658 | 1.87 | 1.53 | 1.15
TTACCAGGGTGAGCTGAGGTCGTTGATCCAACTC | 1.24 | 1.08 | 0.39 | -0.148 | 1.37 | 4.67 | 1.57 | 2.47
ACTCCGAGGACAAAGGTCAGAGCTACGCCAGTGA | 4.47 | 6.28 | 5.92 | 1.97 | 6.11 | 4.27 | 2.29 | 1.67
ATATCTAGGTAACCAAGTTCAGTGAATGCCGAAC | 1.55 | 0.963 | 0.923 | 0.824 | 0.83 | 1.58 | 0.613 | 2.63
ATACCACGGTGATCGTGAGGTCGTTGATACTAAC | 1.47 | 0.858 | 0.379 | 0.514 | 1.1 | 2.65 | 2.42 | 2.44
ATCTCTAGGTAAAGTTAAGTGAAAGATCGATAGA | -0.142 | 0.48 | 0.546 | 0.204 | 0.171 | 0.478 | -0.14 | 0.368
CGAACTAGGTCAAGGACAATGAATCTCCGCACGC | 3.13 | 3.87 | 4.64 | 1.52 | 2.78 | 3.12 | 2.15 | 0.633
GCTGCGAGGTCAGGTTGGTCAGCTAACGGGTACG | 3.93 | 4.9 | 5.27 | 3.04 | 4.52 | 3.7 | 2.31 | 2.88
ACTATTAGTTGACTTAGGTCAACCGATACGACGC | 3.31 | 2.8 | 2.9 | 1.07 | 2.17 | 3.47 | 2.98 | 1.41
GCGACTGGGGCAAAGCAGGTTACCAAAAGGTTGG | 1.39 | 0.739 | 0.527 | -0.337 | 0.52 | 3.28 | -0.199 | -0.329
AGAACGAGGGCACGTTGAGTTGATAGCAGAGTAG | 1.28 | 1.84 | 1.95 | 1.8 | 1.36 | 1.82 | 0.141 | 2.13
CCTACTGGGCCAAATGTCATTGATTCCAATGCTC | 0.556 | 0.265 | 0.594 | 0.342 | 0.124 | -0.237 | -0.347 | -0.651

Sequence | PBM binding z-score [1] | PBM binding z-score [2] | PBM binding z-score [3] | PBM binding z-score [4] | PBM binding z-score [5] | PBM binding z-score [6] | PBM binding z-score [7] | PBM binding z-score [8]
TCATGTAGATCAGCAGGTTAAGAAAGCTGGCCAA | -0.0199 | -0.0908 | -0.0942 | 0.626 | 0.381 | 0.195 | -0.553 | -0.749
GCGACTGGGGCACCAGCAGGTTACCATAACTTAA | 0.971 | 1.13 | 0.678 | -0.795 | 0.401 | 1.07 | -0.0837 | -0.699
GCGACAGGGGCAAAGCAGGTTACCATAAGGTTGG | 1.21 | 1.06 | 0.918 | 0.664 | 1.06 | 3.83 | 0.135 | 0.281
TCAGACAGGTGAAGGTAACTCACGTACGCAGTCG | 0.616 | 0.706 | 0.586 | 1.3 | 0.939 | 0.624 | 0.0497 | -0.22
AGAATGAGGTTACCAAAGATCAGGGGAACGCTTG | 1.08 | 2.1 | 1.75 | 1.25 | 2.79 | 2.87 | 0.753 | 0.0393
CGAAATAGGTCAAGGACAGTGAATCTCCGCACGC | 3.69 | 5.2 | 6.01 | 1.55 | 4.67 | 3.1 | 1.7 | 0.593
CCTACTTGGCCATCAGGTCATTGATATCAACGTT | 2.89 | 2.15 | 2.12 | 1.5 | 1.43 | 3.39 | 3.64 | 2.19
TTGCCTAGGTCATGGGCCAGTATACCACGCGAAC | 3.1 | 4.39 | 4.41 | 0.413 | 3.94 | 3.35 | 1.54 | 0.622
TCTTGTACATCAACAGGAGGTTAAGAAAGATCGA | 0.799 | 0.549 | 0.344 | 0.744 | 0.927 | 0.755 | -0.281 | 0.136
TCTGCTAGGTCAACCATGGTCAGCTAATCTGCTA | 3.53 | 4.4 | 5.7 | 1.05 | 3.24 | 3.78 | 1.03 | -0.484
ACTAGCAGGCCATGGGTCACTCAAGATTAGTCCG | 2.1 | 1.88 | 2.07 | -0.507 | 1.75 | 1.42 | -0.31 | -0.0856
CAAACTAGGTCACAGAGGTCAAGGTCCGTGCGTA | 5.39 | 7.22 | 7.73 | 2.61 | 7.09 | 5.05 | 3.46 | 4.66
CCTTACGGGTAAAGGTTATAGCACGGGTGGTACG | 1.5 | 2.02 | 1.06 | -1.08 | 2.34 | 1.31 | 0.0229 | 0.43
ATCTCTAGGTAAAAGTTCCGTGAATCCCGAGGAT | -0.157 | 0.0505 | 0.279 | 0.162 | 0.162 | 0.383 | 0.302 | 0.13
CGTCCGAGGTCAGCAGGTCAGTGAAAGCGACGTG | 4.89 | 6.81 | 7.31 | 2.99 | 6.26 | 4.09 | 2.53 | 2.44
TCTACTAGGTCAACGATGGTCAGCTAATCTGCTA | 3.59 | 4.28 | 5.16 | 1.89 | 3.07 | 3.2 | 1.37 | 0.629
TCGTGTAGGTTAGTCGGGGCATTCAGCCAACATA | 1.23 | 0.373 | 0.49 | 1.14 | 0.427 | 1.55 | 0.941 | 1.28
TCGAGTAGGTTACCTATGGGGCATTCAGCTTTCT | 0.279 | 1.39 | 0.398 | 0.211 | 0.571 | 0.16 | -0.89 | -0.367
ATATGTAGGTTAGCTGGGGTCATACAGACTAGGC | 3.9 | 4.36 | 3.32 | 1.64 | 6.14 | 5.18 | 3.83 | 4.09

Sequence | PBM binding z-score [1] | PBM binding z-score [2] | PBM binding z-score [3] | PBM binding z-score [4] | PBM binding z-score [5] | PBM binding z-score [6] | PBM binding z-score [7] | PBM binding z-score [8]
CCTCGGACGACAGAAGGTCAGAGCTGTCCGCTTT | 3.09 | 2.54 | 2.68 | 0.306 | 1.98 | 1.57 | -0.117 | 0.204
TCATATAGGTAATACAAGTGAAAGTCGGCATCTA | 0.148 | 0.857 | 0.72 | 2.07 | 1.23 | 0.601 | 0.0151 | 0.435
ACTAGCAGGCCAAGTGTCACTCAAGATTAGTCCG | 0.681 | 0.433 | 0.865 | 0.117 | 0.215 | 0.0959 | -0.248 | -0.143
TTACCAATGTGAAAGGTCGTTGATGCACGCCTTG | 1.76 | 1.76 | 0.967 | 0.906 | 3.08 | 1.44 | 0.0994 | 1.66
TCTCAGAGGACACGAAAGGTCAGAGCTCGACATC | 4.95 | 5.29 | 6.24 | 1.46 | 4.47 | 3.77 | 0.917 | 0.991
CGAATTAGGTCAAGGACAGTGAATCTCCGCACGC | 3.29 | 3.94 | 4.46 | 1.46 | 2.97 | 3.53 | 2.81 | 0.373
ATCGAAAGGTCGAAGGGGAGTATACCCACCCGAA | 2.2 | 3.86 | 3.58 | 0.681 | 4.21 | 1.73 | -0.345 | 0.649
CGACAAAGTTCAAGGTAACGTAACAGAAAGCAGC | 3.7 | 5.27 | 5.99 | 4.29 | 4.69 | 2.8 | 1.02 | 3.11
ATCTCTAGGTAAACAAGTTCAGTGAATGCCGAAC | 1.51 | 0.719 | 1.05 | 1.09 | 0.385 | 1.33 | 0.65 | 2.69
AGAATGAGGTTATCAAAGATCAGGGAAACGCTTG | 0.294 | 1.47 | 1.24 | 1.49 | 2.28 | 2.58 | 0.571 | 0.495
TCATATAGATAATACAGGTGAAAGTCGGCATCTA | 0.362 | 0.456 | 0.632 | 2.07 | 1.02 | 0.394 | 0.216 | 0.608
CCTACTGGGCCCTCAGGTCATTGATATCAACGTT | 2 | 1.1 | 0.939 | -0.149 | 0.755 | 3 | 2.78 | 1.17
AGAATGAGGTTAATATCAGGGAAACAGAATACAT | 0.835 | 1.84 | 1.48 | 1.22 | 2.14 | 2.36 | 0.795 | 0.82
TCATATAGGGAAACAGGTGAAAGTCCGTAAGTTA | 0.562 | 0.344 | 0.215 | 1.66 | 0.796 | 0.537 | 0.314 | -0.0866
CGAACTCGGTCATTGACAGGACAGTGAATAGTAA | 1.42 | 2.12 | 2.49 | 0.678 | 0.736 | 0.661 | -0.331 | 0.676
ACCGAAAGGTCGAGGTGAGTATAGAGAAAGGGAA | 2.81 | 4.28 | 4.43 | 0.832 | 4.35 | 2.94 | 0.707 | 0.402
AGAACGAGGGCTCGCTGAGTTGATAGCAGAGTAG | -1.22 | -0.312 | -0.258 | -0.292 | -0.132 | -0.509 | -0.958 | -0.176
CCTTACGGGTCACGAGGTTCTAGCACGACGAGCG | 3.27 | 5.61 | 5.78 | 1.49 | 6.58 | 3.25 | 0.28 | 1.86
AATACAGGGTCACTAGGCCAGAGTCGGTACGAAT | 3.25 | 5.29 | 4.87 | 2.71 | 5.3 | 3.43 | 1.24 | 2.7
